The list is not random: actives were taken first. Their share in the collection is about 19%.
IL1B secr inh: qHTS for Inhibitors of Inflammasome Signaling: IL-1-beta AlphaLISA Primary Screen. THP-1 LPS/ATP IL-1B secretion, AlphaLISA, 16 h; stronger effect = lower value. activity change, % at 57.5 µM. 360,000 tested, 4.7% active; in the data active means activity change below about -50%; inconclusive means mostly about -30% to -49%
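THP-1 cells pretreated 1 hr with compounds (up to 57.5 uM final), then stimulated with LPS (250 ng/mL final) plus ATP (1.25 mM final); secreted IL-1B measured by AlphaLISA after 16 hr, decreased signal indicating inhibition.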
TDP1 cell CPT: qHTS for Inhibitors of human tyrosyl-DNA phosphodiesterase 1 (TDP1): qHTS in cells in presence of CPT | chicken DT40 Tdp1-/-;hTDP1 cells + 20 nM CPT, ATP luminescence, 48 h | Potency, µM (titrated, usually from 46.2 µM), without a hit: at the top dose activity change, negative = growth inhibition, usual class: inhibitors | AID 686979, 2013 | 420,000 tested, 12% active; further: potency means the concentration at half of the fitted maximal effect; nearly all actives have a fitted effect of over 55% in size
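Chicken DT40 Tdp1-/- cells complemented with human TDP1, 400 cells/well, exposed to compounds plus 20 nM camptothecin for at least 48 h at 37 C; viability read as ATP content by CellTiter-Glo luminescence.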
HT1080-NT tox: qHTS for induction of synthetic lethality in tumor cells producing 2HG: qHTS for the HT-1080-NT fibrosarcoma cell line | HT-1080-NT fibrosarcoma viability, CellTiter-Glo ATP luminescence, 48 h | Potency, µM (highest dose often 46.1 µM), without a hit: top-dose activity, negative = less viability, actives largely listed as cytotoxic | 360,000 tested, 1.6% active;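 further: NT is the 2HG producing partner of a matched IDH1 knockdown line; potency means the concentration at half of the fitted maximal effect; 0% = DMSO-treated cells and -100% = media-only wells without cells; nearly all actives have a fitted effect of over 55% in size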
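Compounds were tested in concentration-response format on HT-1080-NT cells for 48 hours at 37 degrees C. Cell viability came from CellTiter-Glo luminescence; curves were classified by r2, response magnitude and activity.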
uPA surface inh: qHTS for Inhibitors of Cell Surface uPA Generation; 330,000 tested, 0.31% active; Potency, µM (top dose mostly 38.3 µM), for inactives: top-dose activity change, negative = inhibition, actives largely listed as inhibitors; AID 540303, 2011; cell surface uPA generation assay, qHTS; active means well fitted inhibition curve with a large enough effect; inconclusive means small, poorly fitted or top-dose-only effect; inactive means no such curve, though single readings can be large or run the other way; tested in mouse RAW 264.7 cells; further: potency means the concentration at half of the fitted maximal effect; nearly all actives have a fitted effect of over 55% in size
HT1080 IDH1KD tx: qHTS for induction of synthetic lethality in tumor cells producing 2HG: qHTS for the HT-1080-IDH1KD cell line; HT-1080 IDH1 knockdown viability, ATP luminescence, 48 h; Potency, µM (top dose mostly 46.1 µM), without a hit: at the highest dose activity, negative = toxicity, hits mostly cytotoxic; 360,000 tested, 2% active;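 further: potency means the concentration at half of the fitted maximal effect; 0% = DMSO wells and -100% = cell-free medium wells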
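CellTiter-Glo luminescence after 48 h compound exposure at 37 degrees C of IDH1-knockdown HT-1080 cells in 5% FBS RPMI. %Activity scaled between DMSO wells and cell-free media wells, with curves fitted and assigned curve classes.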
DT40 TDP1 no CPT: qHTS for Inhibitors of human tyrosyl-DNA phosphodiesterase 1 (TDP1): qHTS in cells in absence of CPT; DT40 Tdp1-/- hTDP1 cells, no CPT, ATP luminescence, 48 h; 420,000 tested, 15% active; Potency, µM (series often up to 46.2 µM), inactives show at the highest dose activity change, negative = growth inhibition, actives largely listed as inhibitors; further: potency means the concentration at half of the fitted maximal effect; nearly all actives have a fitted effect of over 55% in size
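A cellular qHTS used chicken DT40 cells lacking endogenous Tdp1 but carrying stably transfected human TDP1. Compounds were applied without camptothecin, and cell growth kinetics were judged by ATP-dependent luminescence after ≥48 hr.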
The depositor's hits bear a star; ? = inconclusive; . = no result given; [ ] = another dose, or the depositor's remark. Unless noted, the call rests on the fitted dose curve; in most records, active means well fitted curve in the direction sought with a large enough effect; inconclusive means small, poorly fitted or top-dose-only effect, or another doubt; inactive means no such curve, though single readings can be large; an effect the other way counts as inactive or inconclusive. Unless noted, on the % scale 0 is the no-effect control and ±100 the full control effect.

SMILES	IL1B secr inh	TDP1 cell CPT	HT1080-NT tox	uPA surface inh	HT1080 IDH1KD tx	DT40 TDP1 no CPT
Cc1ccc(S(=O)(=O)N2C[C@H]3N(C(=O)OC(C)C)N(C(=O)OC(C)C)C[C@H](OC(=O)NCc4ccccc4F)[C@@]3(O)C2)cc1	-25.2	?	-17.8%	.	-13.4%	23.1µM*
O=c1c2cc(Cl)ccc2[nH]c(=S)n1Cc1ccco1	39.7	?	7.94µM*	.	11.2µM*	?
O=C(O)/C=C/c1ccc(-n2ccnc2)cc1	19.3	13.9%	20.0%	1.2%	10.3%	12.6%
COc1cccc2sc(=NC(=O)CS(=O)(=O)c3ccc(F)cc3)n(C)c12	13.6	?	6.0%	-10.4%	-2.3%	11.6µM*
Cc1cc2c(cc1C)/C(=N/NC(=O)c1ccccn1)CCC2	-7.4	?	-16.5%	3.3%	-18.4%	23.1µM*
CCN1C[C@@H]2[C@@H]3C(=O)N(C)C(=O)[C@@H]3[C@](C)(C1=O)N2C(=O)c1ccc(F)cc1	9.5	-18.3%	6.7%	11.2%	17.1%	-8.2%
C#CCN1C=C(C(=O)OCC)C(C)N(Cc2ccccc2I)S1(=O)=O (stereo not given)	62.5	13µM*	?	?	20.6µM*	8.2µM*
CCCn1cc2c(c1-c1ccc(C)cc1)c(=O)n(C)c(=O)n2C	8.4	?	-2.4%	-6.3%	-5.9%	20.6µM*
COc1cccc(C(=O)N(Cc2cccnc2)c2nc3c(OC)ccc(C)c3s2)c1OC	.	?	.	.	.	23.1µM*
O=C(NC(=S)NCc1cccnc1)c1ccc([N+](=O)[O-])cc1	0.0	-26.3%	11.7%	-3.5%	5.2%	-10.0%
O=C(C[n+]1cc(-c2ccccc2)n2c1CCC2)OCc1ccccc1	-0.6	11.2%	17.5%	-0.1%	9.6%	-18.7%
Nc1c(C(=O)Nc2ccc3c(c2)OCCO3)nnn1Cc1ccc(F)cc1	-7.1	-17.9%	-6.4%	-9.8%	-15.1%	-23.6%
O=C(CC(=O)OCc1ccccc1)OCc1ccccc1	18.6	-16.3%	-0.2%	-1.3%	2.7%	-0.5%
O=C(Nc1ccc(Br)cn1)c1ccc(Cl)s1	-4.7	?	-21.4%	0.1%	-8.2%	18.4µM*
O=C1S/C(=C\c2ccc(N3CCOCC3)o2)C(=O)N1Cc1ccc(F)cc1	-9.3	?	6.31µM*	-19.8%	3.16µM*	?
COc1cccc(C2=CC(c3cccs3)n3nnnc3N2)c1 (stereo not given)	0.3	2.31µM*	8.2µM*	-14.3%	8.2µM*	3.26µM*
CC(Cc1cccs1)NC(=O)Nc1ccccc1 (stereo not given)	-11.5	-28.0%	9.5%	-5.8%	1.2%	-8.9%
CCCc1nc2c3ccccc3ccn2c1Cc1cccc(F)c1	0.0	?	?	.	?	?
Cc1ccc(C(C)C)c(Oc2cnccn2)c1	20.4	-1.3%	10.6%	8.5%	5.3%	18.3%
CCCCOc1ccc(CNC(=O)c2cnc3sc(N4CCCCCC4)nn3c2=O)cc1	.	-13.3%	.	.	.	-19.6%
COc1c2c(cc3c1C(NC(N)=O)[N+](C)(C)CC3)OCO2 (stereo not given)	.	10.0%[9.04 µM]	.	.	.	2.5%[9.04 µM]
O=C(c1ccc(-c2cccc(C(F)(F)F)c2)o1)N1CCCCCCC1	-4.8	?	10.7%	21.2%	0.3%	-12.1%
O=C(Nc1cccc(F)c1)N1CCCC2(CCNCC2)C1	.	-22.8%	.	.	.	?
Cc1ccc(NC(=O)C(=Cc2ccc(C(=O)O)cc2)C(=O)Nc2ccc(C)cc2C)c(C)c1	-100.0*	5.17µM*	14.6µM*	?	11.6µM*	2.91µM*
Cc1nn(C)c2ncc(C(=O)c3cc(F)ccc3O)cc12	-16.6	?	-2.2%	-5.0%	-8.5%	?
SMILES	IL1B secr inh	TDP1 cell CPT	HT1080-NT tox	uPA surface inh	HT1080 IDH1KD tx	DT40 TDP1 no CPT
CC(=O)OC[C@@H]1CN(Cc2ccccc2)C[C@H](n2cnc3c(NC(C)C)ncnc32)O1	18.6	-8.6%	23.1%	.	8.4%	?
O=C(NCCc1ccccc1)C1CCC(Cn2c(=O)c3ccccc3n(Cc3cccc(Cl)c3)c2=O)CC1 (stereo not given)	24.6	?	18.7%	-0.6%	24.8%	14.6µM*
COc1ccc(OC)c(NC(=O)/C=C/c2ccc(S(=O)(=O)N3CCOCC3)cc2)c1	-1.2	25.9µM*	-2.8%	-0.1%	0.6%	?
O=C(NC1CC1)c1cccc(Nc2ccc(-c3ccc4c(c3)OCCO4)nn2)c1	3.1	20.6µM*	?	.	?	11.6µM*
CN(C)CCNCCCNc1c2ccccc2nc2cccc([N+](=O)[O-])c12	?	0.0517µM*	-23.8%	-7.8%	?	0.103µM*
ClCC1NCC(c2ccccc2Cl)c2c1[nH]c1ccccc21 (stereo not given)	-6.9	-32.8%	-18.2%	?	-19.6%	-1.7%
Clc1ccc(Nc2ncnc3c2cnn3-c2ccccc2)cc1	-53.2*	?	-11.3%	8.2%	-7.7%	?
O=C(Nc1ccccc1)C1=C[C@H](C2CCCCC2)C[C@H](OCCCCO)O1	-11.0	-18.7%	8.8%	-6.0%	11.6%	-20.2%
O=C(CCC(=O)N1CCN(c2cccc(Cl)c2)CC1)N1CCN(c2ccccc2)CC1	-18.3	18.4µM*	-3.4%	-10.7%	-18.0%	8.2µM*
CCNc1ncc2nc(-c3ccc(Cl)cc3)c(=O)n(C3CC3)c2n1	.	3.4%	.	.	.	-3.5%
CC1CCC(C(C)C)C(OC(=O)Cn2c(-c3ccc(F)cc3)[n+](C)c3ccccc32)C1 (stereo not given)	-101.0*	2.31µM*	18.4µM*	-7.1%	10.3µM*	2.31µM*
CC(C)N(Cc1ccccc1)S(=O)(=O)N(C)C	13.7	-2.0%	1.1%	-1.2%	-0.1%	-19.2%
O=C(COC(=O)c1cc2ccccc2o1)NCc1ccco1	4.3	0.2%	-0.6%	3.8%	-1.6%	-2.6%
COCCCNC(=O)c1ccc(-n2nc(C(F)(F)F)cc2-c2cccs2)cc1	?	-29.8%	0.1%	-3.2%	-4.8%	-28.8%
COc1ccc2c(c1)CCc1cnc(-n3ncc(C(=O)NCc4cc(C)no4)c3C3CC3)nc1-2	.	2.8%[9.04 µM]	.	.	.	-12.2%
CC1C(=O)NN=C1C(=O)N/N=C\C(Br)=C\c1ccccc1 (stereo not given)	-12.6	6.51µM*	-11.0%	-16.6%	-21.7%	14.6µM*
c1ccc(C[n+]2c(-c3ccccc3)csc2Nc2ccccc2)cc1	-9.3	10.3µM*	10.2%	-2.2%	4.4%	?
Cn1nnnc1Sc1ncnc2scc(-c3cccc(S(C)(=O)=O)c3)c12	.	.	.	-6.1%	.	.
Cn1cc(-c2nc3cnc(Oc4ccccc4)nc3n(Cc3cccs3)c2=O)c2ccccc21	.	-15.5%	.	.	.	-3.9%
CCOC(=O)[C@]12CCC=C1N(Cc1ccccc1)C(=O)[C@H](CC(=O)NCc1cccc(C(F)(F)F)c1)C2	?	?	?	.	?	23.1µM*
Cc1c(CCC(=O)O)c(=O)n2c([nH]c3ccccc32)c1C#N	22.4	5.6%	7.8%	.	-0.3%	0.1%

Compound activity as filed in PubChem.
